This is part of a sample that, as a whole, favours compounds with a hit. Of some 79,000 tested, about 15% had one in any assay. The source made the active and inactive calls. Cut-off read from the data, not from the text of the source: active = growth inhibition above about 70%; inactive = the rest.
Columns and labels:
[1] = NCI Yeast Anticancer Drug Screen. Data for the rad52 strain (AID 147);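 note: 0% = growth of vehicle-treated control cultures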; conditions: S. cerevisiae rad52 mutant growth inhibition, hits give high values
In short: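 Genetically altered yeast (DNA damage repair defect) treated with compound; inhibition calculated relative to vehicle.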

[2] = NCI Yeast Anticancer Drug Screen. Data for the wt1 strain (AID 149);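 note: 0% = growth of vehicle-treated wt1 cultures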; conditions: S. cerevisiae wt1 strain (SPY 50644) growth inhibition, hits give high values
In short: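 Using yeast strain wt1, compound-induced growth inhibition was determined against vehicle-treated cultures.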

[3] = NCI Yeast Anticancer Drug Screen. Data for the rad50EPP+ strain (AID 151);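 note: 0% = growth of vehicle-treated control cultures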; conditions: S. cerevisiae rad50 mutant strain, hits give high values
In short: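 Strain rad50EPP+; compound exposure; % growth inhibition vs vehicle.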

[4] = NCI Yeast Anticancer Drug Screen. Data for the mgt1 strain (AID 153); conditions: S. cerevisiae mgt1 mutant growth inhibition, hits give high values
In short: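 Read-out: yeast growth inhibition vs vehicle control. Strain mgt1, drawn from a panel altered in DNA damage repair or cell cycle control.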

[5] = NCI Yeast Anticancer Drug Screen. Data for the rad50 strain (AID 155);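 note: 0% = growth of vehicle-only cultures of the same strain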; conditions: S. cerevisiae rad50 strain growth inhibition, hits give high values
In short: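 Relative growth inhibition (compound vs vehicle) was measured in yeast with a defined repair-gene alteration.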

[6] = NCI Yeast Anticancer Drug Screen. Data for the mec2-1 strain (AID 157); conditions: S. cerevisiae mec2-1 strain, hits give high values
In short: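 Cells of the genetically defined mec2-1 yeast strain are incubated with test compound. Inhibition of growth is calculated against vehicle-treated controls.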

[7] = NCI Yeast Anticancer Drug Screen. Data for the rad14 strain (AID 159);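 note: 0% = growth of vehicle-treated control cultures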; conditions: S. cerevisiae rad14 strain growth inhibition, hits give high values
In short: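 Screen for anticancer potential: a yeast strain altered in DNA damage repair is grown with compound, and reduced growth is quantified against vehicle controls.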

[8] = NCI Yeast Anticancer Drug Screen. Data for the sgs1 mgt1 strain (AID 161);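 note: 0% = growth of cultures given vehicle only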; conditions: S. cerevisiae sgs1 mgt1 strain, hits give high values
In short: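 Inhibition of yeast growth, normalised to vehicle-treated controls, is reported for a strain bearing genetic alterations in DNA damage repair.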

[9] = NCI Yeast Anticancer Drug Screen. Data for the CLN2oe strain (AID 163);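 note: 0% = growth of vehicle-only control cultures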; conditions: S. cerevisiae CLN2oe strain, hits give high values
In short: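 Strain altered in cell-cycle control, incubated with compound; growth compared to solvent-treated controls.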

[10] = NCI Yeast Anticancer Drug Screen. Data for the cln2 rad14 strain (AID 165);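 note: 0% = growth equal to vehicle treated cultures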; conditions: S. cerevisiae cln2 rad14 strain, hits give high values
In short: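 The screen exposed genetically defined yeast (cln2 rad14) to test compounds and scored growth inhibition relative to vehicle-treated controls.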

[11] = NCI Yeast Anticancer Drug Screen. Data for the bub3 strain (AID 167); conditions: S. cerevisiae bub3 mutant strain, hits give high values
In short: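 Screening used yeast with an engineered genetic alteration affecting cell cycle control. Compound-exposed cultures were compared with vehicle cultures, and reduced growth was taken as inhibition.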

[12] = NCI Yeast Anticancer Drug Screen. Data for the wt2 strain (AID 169);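 note: 0% = growth of vehicle-treated yeast cultures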; conditions: S. cerevisiae wt2 strain growth inhibition, hits give high values
In short: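 Steps: yeast strain treated with compound; growth recorded; inhibition calculated relative to cultures given vehicle alone.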

[13] = NCI Yeast Anticancer Drug Screen. Data for the mlh1 strain (AID 171);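 note: 0% = growth of vehicle-treated control cultures of the same strain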; conditions: S. cerevisiae mlh1 strain growth inhibition, hits give high values
In short: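 Yeast screen: mutant strain plus compound, growth scored against vehicle control wells.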

[14] = NCI Yeast Anticancer Drug Screen. Data for the sgs1 strain (AID 173);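 note: 0% = growth of vehicle-only control cultures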; conditions: S. cerevisiae sgs1 mutant, hits give high values
In short: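 Inhibition of yeast growth served as the measure. The mutant strain was treated with each compound, and growth was normalised to cultures receiving vehicle alone.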

[15] = NCI Yeast Anticancer Drug Screen. Data for the mlh1 rad18 strain (AID 175); conditions: S. cerevisiae mlh1 rad18 strain growth inhibition, hits give high values
In short: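 Compound-treated yeast growth, normalised to vehicle controls. Strain bears defined DNA repair mutations.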

[16] = NCI Yeast Anticancer Drug Screen. Data for the rad18 strain (AID 177); conditions: S. cerevisiae rad18 mutant growth inhibition, hits give high values
In short: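 Inhibition values reflect reduced yeast growth compared with vehicle-treated controls, using a strain engineered with a DNA damage repair defect.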

[17] = at 5.0 µM (retest, dose inferred, filed as 0.5)
[18] = at 50.0 µM (retest, dose inferred, filed as 5.0)

Measured: growth inhibition

COc1cc2c(cc1C[N+](C)(C)CSc1ccccc1)-c1ccccc1CC2
active: [1]; at 11.0 µM 79% | [1]; at 33.0 µM 99% | [1]; at 100.0 µM 99% | [2]; at 33.0 µM 98% | [2]; at 100.0 µM 98% | [4]; at 33.0 µM 98% | [4]; at 100.0 µM 99% | [5]; at 11.0 µM 76% | [5]; at 33.0 µM 98% | [5]; [18] 98% | [5]; at 50.0 µM 99% | [5]; at 100.0 µM 99% | [6]; at 11.0 µM 80% | [6]; at 33.0 µM 98% | [6]; [18] 99% | [6]; at 50.0 µM 99.3% | [6]; at 100.0 µM 96% | [7]; at 33.0 µM 98% | [7]; at 100.0 µM 98% | [8]; [18] 99% | [8]; at 50.0 µM 99.2% | [9]; at 11.0 µM 70% | [9]; at 33.0 µM 98% | [9]; at 100.0 µM 99% | [10]; [18] 99% | [10]; at 50.0 µM 99.3% | [11]; at 11.0 µM 78% | [11]; at 33.0 µM 98% | [11]; [18] 98% | [11]; at 50.0 µM 99.5% | [11]; at 100.0 µM 99% | [12]; at 11.0 µM 96% | [12]; at 33.0 µM 98% | [12]; at 100.0 µM 99% | [13]; at 33.0 µM 98% | [13]; at 100.0 µM 98% | [14]; at 33.0 µM 97% | [14]; at 100.0 µM 99% | [15]; [18] 99% | [15]; at 50.0 µM 99.3% | [16]; at 11.0 µM 77% | [16]; at 33.0 µM 99% | [16]; at 100.0 µM 99%
inactive: [1]; at 1.2 µM -12% | [1]; at 3.7 µM -8% | [2]; at 1.2 µM -17% | [2]; at 3.7 µM -14% | [2]; at 11.0 µM 29% | [3]; at 1.2 µM 3% | [3]; at 3.7 µM 20% | [3]; at 11.0 µM 19% | [3]; at 33.0 µM 20% | [3]; at 100.0 µM 43% | [4]; at 1.2 µM 7% | [4]; at 3.7 µM 15% | [4]; at 11.0 µM 30% | [5]; at 1.2 µM -7% | [5]; at 3.7 µM 8% | [5]; [17] 11% | [6]; at 1.2 µM -6% | [6]; at 3.7 µM 6% | [6]; [17] 3% | [7]; at 1.2 µM -12% | [7]; at 3.7 µM -10% | [7]; at 11.0 µM 64% | [8]; [17] -1% | [9]; at 1.2 µM -17% | [9]; at 3.7 µM 6% | [10]; [17] -3% | [11]; at 1.2 µM 17% | [11]; at 3.7 µM -4% | [11]; [17] 1% | [12]; at 1.2 µM 13% | [12]; at 3.7 µM 21% | [13]; at 1.2 µM 6% | [13]; at 3.7 µM 16% | [13]; at 11.0 µM 35% | [14]; at 1.2 µM 2% | [14]; at 3.7 µM 8% | [14]; at 11.0 µM 36% | [15]; [17] -5% | [16]; at 1.2 µM 9% | [16]; at 3.7 µM 12%

Cn1c2nc3ccccc3c-2nc2ccccc21
inactive: [1]; at 1.2 µM 25% | [2]; at 1.2 µM 6% | [2]; at 3.7 µM 29% | [3]; at 1.2 µM 52% | [4]; at 1.2 µM 4% | [4]; at 3.7 µM 29% | [5]; at 1.2 µM 27% | [6]; at 1.2 µM 10% | [6]; at 3.7 µM 41% | [6]; [17] 33% | [7]; at 1.2 µM 8% | [7]; at 3.7 µM 31% | [8]; [17] 39% | [9]; at 1.2 µM 19% | [9]; at 3.7 µM 46% | [10]; [17] 32% | [11]; at 1.2 µM -5% | [11]; at 3.7 µM 22% | [11]; [17] 16% | [12]; at 1.2 µM 7% | [12]; at 3.7 µM 33% | [13]; at 1.2 µM 9% | [13]; at 3.7 µM 46% | [14]; at 1.2 µM 8% | [14]; at 3.7 µM 42% | [15]; [17] 45% | [16]; at 1.2 µM 8% | [16]; at 3.7 µM 42%
active: [1]; at 3.7 µM 88% | [1]; at 11.0 µM 97% | [1]; at 33.0 µM 98% | [1]; at 100.0 µM 98% | [2]; at 11.0 µM 79% | [2]; at 33.0 µM 96% | [2]; at 100.0 µM 97% | [3]; at 3.7 µM 93% | [3]; at 11.0 µM 98% | [3]; at 33.0 µM 98% | [3]; at 100.0 µM 98% | [4]; at 11.0 µM 80% | [4]; at 33.0 µM 97% | [4]; at 100.0 µM 97% | [5]; at 3.7 µM 81% | [5]; [17] 75% | [5]; at 11.0 µM 95% | [5]; at 33.0 µM 97% | [5]; [18] 97% | [5]; at 50.0 µM 98.6% | [5]; at 100.0 µM 96% | [6]; at 11.0 µM 87% | [6]; at 33.0 µM 97% | [6]; [18] 98% | [6]; at 50.0 µM 96% | [6]; at 100.0 µM 98% | [7]; at 11.0 µM 82% | [7]; at 33.0 µM 97% | [7]; at 100.0 µM 98% | [8]; [18] 95% | [8]; at 50.0 µM 97.9% | [9]; at 11.0 µM 91% | [9]; at 33.0 µM 97% | [9]; at 100.0 µM 97% | [10]; [18] 96% | [10]; at 50.0 µM 96.2% | [11]; at 11.0 µM 88% | [11]; at 33.0 µM 96% | [11]; [18] 97% | [11]; at 50.0 µM 98.2% | [11]; at 100.0 µM 94% | [12]; at 11.0 µM 83% | [12]; at 33.0 µM 96% | [12]; at 100.0 µM 96% | [13]; at 11.0 µM 91% | [13]; at 33.0 µM 97% | [13]; at 100.0 µM 97% | [14]; at 11.0 µM 88% | [14]; at 33.0 µM 97% | [14]; at 100.0 µM 97% | [15]; [18] 98% | [15]; at 50.0 µM 98.1% | [16]; at 11.0 µM 90% | [16]; at 33.0 µM 97% | [16]; at 100.0 µM 93%
